According to PubChem BioAssay (NCI):
This is part of a sample that, as a whole, favours compounds with a hit. Of some 83,000 tested, about 20% had one in any assay.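 Results are percent growth after 48 hours of single-concentration exposure. 100 means growth as in untreated cells, lower positive values show inhibition; negative values down to -100 show cell death.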 A number with no mark means an inactive call. The source made the active and inactive calls. How the source made its calls: active means growth percent below 10; inactive means the rest.

Test system: HL-60(TB) leukemia
Assay: NCI-60 one-dose screen, 48 h (100 = growth as untreated, 0 = no growth, -100 = all killed)
Details: 10 µM unless noted

Compound	growth
C(#Cc1ccccc1C#Cc1ccccn1)c1ccc(OCCCCCCOc2ccc(C#Cc3ccccc3C#Cc3ccccn3)cc2)cc1	14.3%
O=C1/C(=C/c2cccc(OCc3ccccc3)c2)Oc2cc(OCCN3CCCCC3)ccc21	67%
Cc1ccc(C2CC(c3ccc(Nc4ccnc5cc(Cl)ccc45)cc3)=NN2C=O)cc1 (configuration not stated)	9.36% (active)
O=C1CS/C(=N\Nc2cc(=O)[nH]c3ccccc23)N1c1ccccc1	96.2%
COC1/C=C/OC2(C)Oc3c(C)c(O)c4c(O)c(c(C=NOC(c5ccccc5)c5ccccc5)c(O)c4c3C2=O)NC(=O)/C(C)=C/C=C/C(C)C(O)C(C)C(O)C(C)C(OC(C)=O)C1C (configuration not stated)	-13.8% (active)
c1ccc(CCSc2ncnc3nc[nH]c23)cc1	74.7%
CC(=O)OC1Oc2cc(C)c(C)cc2-c2oc(=O)c(-c3ccc(F)cc3)cc21 (configuration not stated)	12.5%
COc1ccc(-n2cc(-c3cc(OC)c(OC)c(OC)c3)n(C(C)=O)c2=O)cc1	126%
COc1ccc(Oc2nc(Nc3ccc(N4CCOCC4)nc3)ncc2NC(=O)c2cc(OC)cc(OC)c2)cc1	75%
c1cnc2nc3c(cc2c1)oc1ccccc13	96.4%
COc1cc([C@@H]2c3cc4c(cc3C(OC3O[C@@H]5COC(C)O[C@H]5[C@H](O)[C@H]3O)C3COC(=O)[C@@H]32)OCO4)cc(OC)c1O (some centres not stated)	-2.39% (active)
COc1ccc(-c2nn(-c3cccc(Cl)c3)cc2-c2cc(-c3ccc(Br)cc3)[nH]c(=O)c2C#N)cc1	101%
N=C(N)c1ccc(-c2ccc(-c3ccco3)o2)cc1F	-17.1% (active)
C=C1C(=O)O[C@H]2[C@H]1CC/C(Cn1cc(-c3ccc(OC)cc3)nn1)=C\CC[C@@]1(C)O[C@@H]21	-35.2% (active)
CCOC(=O)c1ccc[nH]1	79.7%
CC(=O)c1ccc(NC(=O)CSc2nnc(-c3cc(-c4ccc(Cl)cc4)nc4ccccc34)o2)cc1	91.3%
CC(=O)CC(=O)N(C)C	114%
CC/C=C\C[C@H](O)C/C=C1/C(=O)C=C[C@@H]1C/C=C\CCCC(=O)OCCS(=O)(=O)c1ccccc1	62.1%
O=c1[nH]cnc2nc[nH]c12	117%

Compound	growth
Cc1cccc(NC(=O)CCc2ccc(N3C(N)=NC(N)=NC3(C)C)cc2)c1	20.1%
CCN(CC)CCCC(C)Nc1c2ccc(Cl)cc2nc2cc(OC)c(OC)cc12 (configuration not stated)	6.67% (active)
COc1cc(NC(C)CCCN)c2ncccc2c1Sc1ccc(Cl)cc1 (configuration not stated)	81.3%
Cc1cc(N2CCN(CC(=O)Nc3ccc4c(ccn4Cc4ccccc4)c3)CC2)nc(N2CCOCC2)n1	87.3%
N/C(=N\O)c1ncc(-c2ccc(C(F)(F)F)cc2)c(NC2CCCCCC2)n1	-58.8% [100 µM] (active)
O=C1Nc2ccccc2/C1=C/c1cn(C[C@@H](O)Cn2c3ccccc3c(=O)c3ccccc32)c2ccccc12	82%
Cc1ccc(C)c2c1SC1=NNC(Oc3ccc(Cl)cc3)=C(C#N)C(=N)N12	122%
O=C(Nc1cc(-c2cccnc2)nc(NCCCN2CCOCC2)n1)c1cc(Br)cc(C(F)(F)F)c1	48.5%
COc1ccc(C(=O)/C=C/c2cccc(Nc3ccnc4cc(Cl)ccc34)c2)cc1	51.7%
COc1ccc(/C=N/NC(=O)Cn2c(-c3ccc(S(C)(=O)=O)cc3)nc3ccccc32)cc1	161%
CCc1c(Cl)nc(N)nc1Nc1ccc(C)c(C)c1	88.1%
Cc1ccc(NC(=O)Nc2c(Cl)cccc2Cl)cn1	71.3%
c1ccc(Nc2nc(-c3ccccn3)cs2)nc1	1.61% (active)
C#C[C@]1(O)CC[C@H]2[C@@H]3CC=C4c5nc(N)sc5CC[C@]4(C)[C@H]3CC[C@@]21C	87.5%
CC(Oc1ccc(C(=O)O)cc1C(F)(F)F)c1ccc(Oc2ccccc2)cn1 (configuration not stated)	101%
Oc1c(Br)c(Br)c(O)c(Br)c1Br	94.3%
N#C/C(=C/c1ccc(O)c([N+](=O)[O-])c1)c1nc(-c2ccc([N+](=O)[O-])cc2)cs1	26.5%
COc1cccc(NC(=O)Cn2cc3c(=O)oc4ccccc4c3n2)c1	107%
